# Laboratory results reported in the supplement of paper PMC8975748.
# ± gives the standard deviation of the averaged measurements.
# Experiments:
# [1] = test system: Saccharomyces cerevisiae BY4741 SeMeCo community; test: mean cell size (pixel area) (pixels); higher = larger cells; conditions: 10 µM; 24 h; SM minimal medium
# Outline: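 A Saccharomyces cerevisiae BY4741 community carrying four plasmids, each with a fluorescent marker and each complementing one auxotrophy, was exposed for 24 h to drug at a final 10 µM in SM medium in acoustically predosed 384-well plates. The overnight preculture (OD600 = 1.0) was diluted to OD600 = 0.3 before 70 µl was added per well. Cells were then fixed with paraformaldehyde, imaged by automated confocal microscopy and analysed in Harmony to derive mean cell pixel area per well, averaged over 3 replicates. Same SeMeCo high-content imaging drug screen: Selleck FDA-approved drugs at 10 µM, 24 h in SM medium, 384-well plates, 3 replicates.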
# [2] = test system: Saccharomyces cerevisiae BY4741 SeMeCo community; test: z-score of prototroph abundance vs DMSO median; higher = larger share of this subpopulation than in DMSO controls; conditions: 10 µM; 24 h; SM minimal medium; subpopulation (auxotrophy): Prototroph
# Outline: (§1)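 A Saccharomyces cerevisiae BY4741 community carried four plasmids, each restoring one auxotrophy and encoding a distinct fluorescent protein. It was pre-grown overnight to OD600 1.0, diluted to 0.3, and 70 µl was added to 384-well plates acoustically predosed with library drugs (10 µM final), then grown 24 h in minimal SM medium. Cells were paraformaldehyde-fixed and imaged by automated confocal microscopy, with single-auxotroph fluorescent strains setting thresholds and autofluorescence correction. Each subpopulation's abundance was scored as a z-score against the vehicle-well median.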
# [3] = test system: Saccharomyces cerevisiae BY4741 SeMeCo community; test: z-score of subpopulation abundance vs DMSO median, subpopulation auxotrophic for M; higher = larger share of this subpopulation than in DMSO controls; conditions: 10 µM; 24 h; SM minimal medium; subpopulation (auxotrophy): M
# Outline: as §1
# [4] = test system: Saccharomyces cerevisiae BY4741 SeMeCo community; test: z-score of subpopulation abundance vs DMSO median, subpopulation auxotrophic for L; higher = larger share of this subpopulation than in DMSO controls; conditions: 10 µM; 24 h; SM minimal medium; subpopulation (auxotrophy): L
# Outline: as §1
# [5] = test system: Saccharomyces cerevisiae BY4741 SeMeCo community; test: z-score of subpopulation abundance vs DMSO median, subpopulation auxotrophic for U; higher = larger share of this subpopulation than in DMSO controls; conditions: 10 µM; 24 h; SM minimal medium; subpopulation (auxotrophy): U
# Outline: as §1
# [6] = test system: Saccharomyces cerevisiae BY4741 SeMeCo community; test: z-score of subpopulation abundance vs DMSO median, subpopulation auxotrophic for H; higher = larger share of this subpopulation than in DMSO controls; conditions: 10 µM; 24 h; SM minimal medium; subpopulation (auxotrophy): H
# Outline: as §1
# [7] = test system: Saccharomyces cerevisiae BY4741 SeMeCo community; test: z-score of subpopulation abundance vs DMSO median, subpopulation auxotrophic for LU; higher = larger share of this subpopulation than in DMSO controls; conditions: 10 µM; 24 h; SM minimal medium; subpopulation (auxotrophy): LU
# Outline: as §1
# [8] = test system: Saccharomyces cerevisiae BY4741 SeMeCo community; test: z-score of subpopulation abundance vs DMSO median, subpopulation auxotrophic for HM; higher = larger share of this subpopulation than in DMSO controls; conditions: 10 µM; 24 h; SM minimal medium; subpopulation (auxotrophy): HM
# Outline: as §1
# [9] = test system: Saccharomyces cerevisiae BY4741 SeMeCo community; test: z-score of subpopulation abundance vs DMSO median, subpopulation auxotrophic for HU; higher = larger share of this subpopulation than in DMSO controls; conditions: 10 µM; 24 h; SM minimal medium; subpopulation (auxotrophy): HU
# Outline: as §1
# [10] = test system: Saccharomyces cerevisiae BY4741 SeMeCo community; test: z-score of subpopulation abundance vs DMSO median, subpopulation auxotrophic for UM; higher = larger share of this subpopulation than in DMSO controls; conditions: 10 µM; 24 h; SM minimal medium; subpopulation (auxotrophy): UM
# Outline: as §1
# [11] = test system: Saccharomyces cerevisiae BY4741 SeMeCo community; test: z-score of subpopulation abundance vs DMSO median, subpopulation auxotrophic for HL; higher = larger share of this subpopulation than in DMSO controls; conditions: 10 µM; 24 h; SM minimal medium; subpopulation (auxotrophy): HL
# Outline: as §1
# [12] = test system: Saccharomyces cerevisiae BY4741 SeMeCo community; test: z-score of subpopulation abundance vs DMSO median, subpopulation auxotrophic for HLU; higher = larger share of this subpopulation than in DMSO controls; conditions: 10 µM; 24 h; SM minimal medium; subpopulation (auxotrophy): HLU
# Outline: as §1
# [13] = test system: Saccharomyces cerevisiae BY4741 SeMeCo community; test: z-score of subpopulation abundance vs DMSO median, subpopulation auxotrophic for HLM; higher = larger share of this subpopulation than in DMSO controls; conditions: 10 µM; 24 h; SM minimal medium; subpopulation (auxotrophy): HLM
# Outline: as §1
# [14] = test system: Saccharomyces cerevisiae BY4741 SeMeCo community; test: z-score of subpopulation abundance vs DMSO median, subpopulation auxotrophic for HUM; higher = larger share of this subpopulation than in DMSO controls; conditions: 10 µM; 24 h; SM minimal medium; subpopulation (auxotrophy): HUM
# Outline: as §1
# [15] = test system: Saccharomyces cerevisiae BY4741 SeMeCo community; test: z-score of subpopulation abundance vs DMSO median, subpopulation auxotrophic for HLUM; higher = larger share of this subpopulation than in DMSO controls; conditions: 10 µM; 24 h; SM minimal medium; subpopulation (auxotrophy): HLUM
# Outline: as §1
# [16] = test system: Saccharomyces cerevisiae BY4741 SeMeCo community; test: z-score of subpopulation abundance vs DMSO median, subpopulation auxotrophic for LUM; higher = larger share of this subpopulation than in DMSO controls; conditions: 10 µM; 24 h; SM minimal medium; subpopulation (auxotrophy): LUM
# Outline: as §1
# [17] = test system: Saccharomyces cerevisiae BY4741 SeMeCo community; test: z-score of subpopulation abundance vs DMSO median, subpopulation auxotrophic for LM; higher = larger share of this subpopulation than in DMSO controls; conditions: 10 µM; 24 h; SM minimal medium; subpopulation (auxotrophy): LM
# Outline: as §1
SMILES,mean cell size [1],z-score of prototroph abundance [2],z-score of subpopulation abundance [3],z-score of subpopulation abundance [4],z-score of subpopulation abundance [5],z-score of subpopulation abundance [6],z-score of subpopulation abundance [7],z-score of subpopulation abundance [8],z-score of subpopulation abundance [9],z-score of subpopulation abundance [10],z-score of subpopulation abundance [11],z-score of subpopulation abundance [12],z-score of subpopulation abundance [13],z-score of subpopulation abundance [14],z-score of subpopulation abundance [15],z-score of subpopulation abundance [16],z-score of subpopulation abundance [17]
Clc1ccc(CCC(Cn2ccnc2)Sc2c(Cl)cccc2Cl)cc1 (stereo not given) [Butoconazole nitrate],12.5 ± 0.15,-7.6,-9.08,-1.91,1.85,30.8,1.13,1.46,13.3,0.67,14.5,12.5,20.2,5.03,20.4,–,–
Cc1ncc([N+](=O)[O-])n1CC(C)O (stereo not given) [Secnidazole],12.4 ± 0.14,-0.48,-0.32,-0.91,1.82,-0.22,0.55,-0.21,0.82,0.75,-0.51,0.35,-0.55,0.55,-0.46,-0.06,–
Cc1nc(C)c(Cl)c(O)c1Cl [Clopidol],–,0.11,-0.51,0.46,-0.09,–,0.07,-0.62,-0.28,-0.13,0.28,-0.09,0.14,-0.08,-0.36,-0.04,-0.19
C[C@@H]1CN(c2c(F)c(N)c3c(=O)c(C(=O)O)cn(C4CC4)c3c2F)C[C@H](C)N1 [Sparfloxacin],12.38 ± 0.094,0.52,-0.53,0.07,-0.2,-0.34,-0.36,-0.01,-0.11,–,-0.29,-0.1,-0.79,-0.04,–,-0.41,–
